# According to PubChem BioAssay (NCATS):
# Several values for one entry are separate records, joined by “and”; a condition that tells them apart may be missing. Identical values can stand only once. Inconclusive results are not listed. Where a call stands in place of a potency, no number is given. Activity calls are given as the source filed them. Unless noted, calls follow the shape of the dose curve; as a rule, active = well fitted curve in the direction sought with a large enough effect; inconclusive = small, poorly fitted or top-dose-only effect, or another doubt; inactive = no such curve, though single readings can be large; an effect the other way counts as inactive or inconclusive.
# Columns and labels:
# [1] = molecular target: Mitogen-activated protein kinase 10 (Mus musculus) (UniProt Q61831); assay: JNK3 AlphaScreen Assay (AID 530; active = well fitted curve in either direction with a large enough effect, not every such curve was filed as active;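 also: kinase came from lysate of stimulated human HepG2 cells; signal reports phosphorylation of biotinylated GST-cJun 1-79 at Ser73 with 10 µM ATP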)
# In short: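 qHTS format: compounds tested as titrations against IL-1beta/TNF-alpha-activated HepG2 lysate JNK3 with biotin-GST-cJun substrate and 10 uM ATP at room temperature. Loss of anti-phospho-cJun AlphaScreen signal indicates inhibition.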
# [2] = molecular target: 3',5'-cyclic-AMP phosphodiesterase 4B (Homo sapiens) (UniProt Q07343); assay: qHTS Assay for Inhibitors of PDE-IV (AID 607; active = well fitted activation curve with a large enough effect in the main read-out, with a control signal flat, not every such curve was filed as active)
# In short: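 The readout is membrane depolarisation from a cAMP-sensing CNG channel, detected with a potential dye at ex 535/em 590. Cells were HEK293-derived (endogenous PDE-IV) at 1000 cells/well, titrated up to 22.9 uM final.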
# [3] = molecular target: DNA dC->dU-editing enzyme APOBEC-3G (Homo sapiens) (UniProt Q9HC16); assay: qHTS for inhibitors of Vif-A3G interactions: Validation (AID 588379)
# In short: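 HeLa cells stably expressing Vif and A3G-eYFP, 700 cells/well, incubated overnight at 37 deg C, then exposed to compound overnight at 37 deg C. Inhibition of Vif-mediated degradation read as increased yellow fluorescence (Ex 488/Em 500-530) by laser-scanning cytometry.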
# [4] = tested on: Zika virus NS2B-NS3 protease; assay: Primary screen GU AMC qHTS for Zika virus inhibitors (AID 1347154); also: nearly all actives have a fitted effect of over 70% in size
# In short: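 Unlinked Zika NS2B hydrophilic domain–NS3 protease complex at 25 nM in 10 mM Tris-HCl pH 8.0, 0.01% Tween 20, with an AMC peptide substrate. Fluorescence change (340/450 nm) over 15 min at room temperature, normalized to controls, fitted to 4-parameter Hill.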
# [5] = Primary qHTS for small molecule stabilizers of the endoplasmic reticulum resident proteome: Secreted ER Calcium Modulated Protein (SERCaMP) assay (AID 1508630)
# In short: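 GLuc-SERCaMP-expressing SH-SY5Y cells, pretreated 16 h with compound, are challenged with thapsigargin to empty ER calcium stores; after 4 h, coelenterazine is added directly to the medium and luminescence is imaged.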
# [6] = qHTS profiling for inhibitors of Plasmodium falciparum (3D7) proliferation (AID 743322; call rule not given here;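 also: infected erythrocytes exposed to compound for 72 h before lysis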); conditions: P. falciparum 3D7 proliferation; at 28.7 µM (top of the series)
# In short: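 Erythrocytes infected with P. falciparum (0.3% parasitemia, 2.5% hematocrit) incubated with compounds 72 h at 37 C, 5% CO2. Lysis with saponin/Triton buffer containing SYBR Green I, overnight at room temperature in the dark; DNA fluorescence (485/535 nm) normalised to 0.29 uM artemisinin and DMSO.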
# [7] = qHTS profiling for inhibitors of Plasmodium falciparum (DD2) proliferation (AID 743323; call rule not given here); conditions: lower = more inhibition; at 28.7 µM (top of the series)
# In short: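 1536-well qHTS; infected RBCs 0.3% parasitemia/2.5% Hct final; cpd 72 h 37 C 5% CO2; lysis buffer + SYBR Green I, o/n RT dark; FI 485/535; norm. to 0.29 uM artemisinin and DMSO, plate-stack corrected.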
# [8] = qHTS profiling for inhibitors of Plasmodium falciparum (HB3) proliferation (AID 743324); conditions: Plasmodium falciparum HB3 blood-stage proliferation; at 28.7 µM (top of the series)
# In short: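 P. falciparum HB3 grown in erythrocytes (0.3% parasitemia, 2.5% hematocrit final) with compound for 72 h at 37 C, 5% CO2. Parasite DNA detected by SYBR Green after saponin/triton lysis overnight; normalized to 0.29 uM artemisinin and DMSO.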
# [9] = AP1 Signaling Pathway (AID 357; active = well fitted curve in either direction with a large enough effect, not every such curve was filed as active;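 also: ME-180 reporter cells stimulated with EGF at its EC50 level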); conditions: ME-180 AP-1-bla reporter, EGF-induced, beta-lactamase ratio, 5 h; at 17.2 µM (top of the series)
# In short: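 First, ME-180 AP-1-bla cells were cultured overnight at 37 °C in low-serum Opti-MEM. Next, titrated compounds with EC50 EGF were incubated 5 hours. Finally, CCF4 was added for 2.5 hours and the 460/530 nm ratio recorded.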
# [10] = NFAT Signaling Pathway (AID 444; active = well fitted curve in either direction with a large enough effect, not every such curve was filed as active;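 also: carbachol stimulus at about its EC50 of 1 µM final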); conditions: Jurkat NFAT-bla M1, carbachol, beta-lactamase ratio, 5 h; at 17.2 µM (top of the series)
# In short: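 Jurkat cells with NFAT-driven β-lactamase reporter and co-expressed M1 receptor, stimulated with carbachol (final 1 uM, ~EC50), compound titration, 5 h at 37 °C. CCF4 loaded 1 h at RT; 460/530 nm ratio gave %activity and AC50.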
# [11] = Stat Signaling Pathway (AID 446; active = well fitted curve in either direction with a large enough effect, not every such curve was filed as active;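 also: ME-180 cervical cancer cells given 40 pM IL-6 alongside compound; SIE-controlled beta-lactamase reporter measured as 460/530 nm FRET emission ratio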); conditions: ME-180 SIE beta-lactamase reporter, IL-6 stimulated, 5 h; at 17.2 µM (top of the series)
# In short: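 Screening format detects activators and inhibitors alike: ME-180 SIE-bla cells stimulated at 40 pM IL-6 for 5 hrs with compound, then dual-emission beta-lactamase read at 405 nm excitation.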
# [12] = qHTS Assay for Lipid Storage Modulators (AID 1519; calls by dose curve); conditions: Drosophila S3 cells, BODIPY lipid droplet/cell ratio, laser cytometry, cells loaded with oleic acid
# In short: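 Cells seeded at 5,000 per well were treated with compounds over a concentration series and loaded with oleic acid (400 uM, as added). Lipid droplet fluorescence (488 nm excitation, 500-530 nm channel) was read by laser-scanning cytometry and normalized to 20 uM Triacsin C.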
# [13] = molecular target: Guanine nucleotide-binding protein G(i) subunit alpha-1 (Homo sapiens) (UniProt P63096); assay: qHTS Assay for Inhibitors of RGS12 GoLoco Motif Activity (Green Fluorophore) (AID 879);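 also: negative values mean loss of peptide binding seen as reduced polarization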
# In short: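 Fluorescence polarization assay: 50 nM Gαi1 with 10 nM FITC-labeled RGS12 GoLoco peptide in 10 mM Tris pH 7.5, 150 mM NaCl, 0.1 mM GDP, 0.05% NP40, 10 min at room temperature with compound.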
# [14] = molecular target: Cytochrome P450 2C19 (Homo sapiens) (UniProt P33261); assay: qHTS Assay for Inhibitors and Substrates of Cytochrome P450 2C19 (AID 899); also: potency is read from the fitted curve at half-maximal effect; nearly all actives have a fitted effect of over 60% in size
# In short: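 5 nM human CYP2C19 with 10uM Luciferin-H EGE (at KM) in 50mM KPO4, compound preincubated 10 min at 37C, then NADPH regeneration for 60 min at 37C. Luciferin read by luminescence after detection reagent; normalized to 57uM ketoconazole as full inhibition.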
# [15] = qHTS Assay for Identification of Small Molecule Antagonists for Thrombopoietin (TPO) Signaling Pathway (AID 918); conditions: TPO-dependent cell signaling reporter, antagonist mode; also: potency is read from the fitted curve at half-maximal effect; nearly all actives have a fitted effect of over 60% in size
# In short: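 First, Ba/F3 reporter cells expressing human TPO receptor were held overnight without IL-3. Next, compound and 26 pM TPO were added. After 24 hrs incubation at 37 C, luciferase luminescence under the Glycoprotein IIb promoter was recorded.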
# [16] = molecular target: Pyruvate kinase (Leishmania mexicana) (UniProt Q27686); assay: qHTS Validation Assay for Inhibitors of Leishmania Mexicana Pyruvate Kinase (AID 945)
# In short: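 Substrate mix (0.5 mM PEP, 0.1 mM ADP, 7 mM MgCl2, 50 mM KCl, pH 7.2 imidazole) received compound by pin tool, then 0.2 nM LmPYK E451W. After 1 h at room temperature, PKLight was added and luminescence measured.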
# [17] = molecular target: Pyruvate kinase PKM (Homo sapiens) (UniProt P14618); assay: qHTS Assay for Activators of Human Muscle Pyruvate Kinase (AID 954; active = well fitted curve in the direction sought with a large enough effect, not every such curve was filed as active)
# In short: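 Reaction: 0.1 nM purified PKM2 with 0.5 mM phosphoenolpyruvate and 0.1 mM ADP, room temperature, 1 h. Readout: luciferase-based ATP luminescence after stop reagent. Activators judged against a 0.3 nM enzyme column.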
# [18] = molecular target: Alpha-galactosidase A (Homo sapiens) (UniProt P06280); assay: Counterscreen for Glucocerebrosidase Inhibitors: qHTS Assay for Human alpha-Galactosidase at pH 4.5 (AID 992)
# In short: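 Concentration-response curves (0.7 nM to 77 uM final) were modeled with the Hill equation to give AC50. Reactions: 2 nM enzyme, 80 uM fluorogenic alpha-galactoside, pH 4.5 citric acid buffer, 20 min, room temperature.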
# [19] = molecular target: alpha-glucosidase (Oryza sativa, rice) (UniProt Q653V4); assay: Counterscreen for Glucocerebrosidase Inhibitors: qHTS Assay for Rice alpha-Glucosidase at pH 5.0 (AID 997)
# In short: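 Rice alpha-glucosidase (4 nM final) with 400 uM 4-methylumbelliferyl-alpha-D-glucopyranoside in citrate buffer pH 5.0, 20 min at room temperature, stopped at pH 10; fluorescence 365/440 nm, compounds 0.7 nM–77 uM, AC50 from Hill fits.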
# [20] = Cytotoxicity counterscreen for NFkB agonists and antagonists (AID 624476)
# [21] = qHTS Assay for Identification of Small Molecule Agonists for NFkB Signaling Pathway. (AID 624478);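 also: compounds tested together with TNF alpha at its EC50 of 10 pM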
# In short: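 Cells carrying an NFkB response element-driven beta-lactamase gene are co-treated with compound and 10 pM TNF alpha for 5 h, and reporter activity is then read as 460 and 530 nm fluorescence.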
# [22] = qHTS Assay for Identification of Small Molecule Antagonists for NFkB Signaling Pathway. (AID 624479; calls by dose curve;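 also: pathway stimulated with TNF alpha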)
# [23] = Cell Proliferation Assay against the TMD8 Cell Line (AID 651645); conditions: TMD8 DLBCL cell line proliferation/viability; at 46.1 µM (top of the series);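 also: cells exposed to compound for 48 h before reading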
# In short: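 Seed log-phase TMD8 cells in RPMI containing 5% FBS, add compounds at once, incubate 48 hours at 37C. Equilibrate to room temperature, add CellTiter-Glo, read luminescence after 15 minutes and express relative to DMSO and bortezomib controls.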
# [24] = Cell Proliferation Assay against the HBL1 Cell Line (AID 651646); conditions: HBL1 DLBCL cells; at 46.1 µM (top of the series);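 also: cells exposed to compound for 48 h before reading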
# In short: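 HBL1 ABC DLBCL cells, 500/well in RPMI with 5% FBS, treated for 48 h at 37C. Viability read by CellTiter-Glo luminescence, normalized to DMSO as 100% and 9.2 uM bortezomib as 0%.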
# [25] = Cell Proliferation Assay against the TMD8 Cell Line (Caspase readout at 16 hrs) (AID 651712); conditions: TMD8 lymphoma cells, caspase activation luminescence; also: potency is read from the fitted curve at half-maximal effect
# In short: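 TMD8 cells in RPMI with 5% FBS were treated with compound for 16 h at 37 C, then caspase 3/7 activation was read by Caspase-Glo luminescence. Percent activity was scaled to DMSO (0%) and 9.2 uM bortezomib final (100%).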
# [26] = Cell Proliferation Assay against the TMD8 Cell Line (Caspase readout at 8 hrs) (AID 651713); conditions: TMD8 lymphoma cells, caspase activation luminescence; also: potency is read from the fitted curve at half-maximal effect
# In short: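 Percent activity derived from Caspase-Glo signal, DMSO set to 0% and bortezomib (9.2 uM final) to 100%. TMD8 cells were exposed to compound for 8 h in RPMI with 5% FBS.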
# [27] = molecular target: Tyrosine-protein kinase Yes (Homo sapiens) (UniProt P07947); assay: qHTS for small molecule inhibitors of Yes1 kinase: Primary Screen (AID 686947); also: nearly all actives have a fitted effect of over 60% in size
# In short: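 ADP-Glo luminescence readout; final 4 nM Yes1, 0.1 mM ATP, 0.3 mg/mL poly(E4Y), Tris pH 7.5, MgCl2, DTT, Brij-35. 20 min compound preincubation, 60 min reaction at RT. Normalized to DMSO wells with and without enzyme.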
# [28] = qHTS for small molecule inhibitors of Yes1 kinase: Counter Assay (AID 686950);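 also: no kinase present so only ADP-Glo detection of a fixed ADP amount is tested; luminescence from ADP-Glo reporting ADP in a fixed ATP and ADP mixture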
# In short: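 Enzyme-free detection counter-screen: compounds preincubated 20 min in buffer, then 0.08 mM ATP plus 0.02 mM ADP added for 60 min at room temperature; ADP-Glo luminescence. Buffer 50 mM Tris pH 7.5, 10 mM MgCl2, 150 mM NaCl; normalized to ATP+ADP and ATP-only controls.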
# Chain of 3',5'-cyclic-AMP phosphodiesterase 4B (Homo sapiens) (Q07343 whole entry, looked up): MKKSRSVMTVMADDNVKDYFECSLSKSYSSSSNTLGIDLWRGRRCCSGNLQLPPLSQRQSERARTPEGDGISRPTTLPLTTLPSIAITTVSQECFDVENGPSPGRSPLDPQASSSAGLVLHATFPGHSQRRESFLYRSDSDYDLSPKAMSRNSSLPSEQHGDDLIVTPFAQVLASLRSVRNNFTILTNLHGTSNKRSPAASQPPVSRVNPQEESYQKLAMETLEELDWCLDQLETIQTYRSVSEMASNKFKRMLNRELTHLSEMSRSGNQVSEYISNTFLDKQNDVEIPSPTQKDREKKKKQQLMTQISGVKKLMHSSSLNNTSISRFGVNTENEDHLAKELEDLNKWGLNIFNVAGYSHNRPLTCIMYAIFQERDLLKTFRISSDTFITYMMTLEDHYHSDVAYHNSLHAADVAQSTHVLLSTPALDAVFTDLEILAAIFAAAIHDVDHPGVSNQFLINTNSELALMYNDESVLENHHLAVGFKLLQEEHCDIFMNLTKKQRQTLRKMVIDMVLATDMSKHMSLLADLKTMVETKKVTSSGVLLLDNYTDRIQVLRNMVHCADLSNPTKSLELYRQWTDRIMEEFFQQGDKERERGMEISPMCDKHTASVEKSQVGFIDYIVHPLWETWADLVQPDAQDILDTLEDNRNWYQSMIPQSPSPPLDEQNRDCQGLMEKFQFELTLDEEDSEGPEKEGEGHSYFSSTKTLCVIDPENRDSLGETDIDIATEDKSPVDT
# Chain of DNA dC->dU-editing enzyme APOBEC-3G (Homo sapiens) (Q9HC16 whole entry, looked up): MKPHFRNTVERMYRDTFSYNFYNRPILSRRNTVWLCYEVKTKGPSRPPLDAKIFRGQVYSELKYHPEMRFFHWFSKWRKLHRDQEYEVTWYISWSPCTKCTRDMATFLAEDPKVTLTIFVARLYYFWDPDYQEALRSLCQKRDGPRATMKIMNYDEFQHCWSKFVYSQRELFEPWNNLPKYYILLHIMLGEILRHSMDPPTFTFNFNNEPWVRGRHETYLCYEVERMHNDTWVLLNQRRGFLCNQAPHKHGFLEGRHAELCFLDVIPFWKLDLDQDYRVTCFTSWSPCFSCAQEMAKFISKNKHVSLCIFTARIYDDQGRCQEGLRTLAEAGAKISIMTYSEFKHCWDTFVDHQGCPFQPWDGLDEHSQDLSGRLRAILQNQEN
# Chain of Pyruvate kinase PKM (Homo sapiens) (P14618 whole entry, looked up): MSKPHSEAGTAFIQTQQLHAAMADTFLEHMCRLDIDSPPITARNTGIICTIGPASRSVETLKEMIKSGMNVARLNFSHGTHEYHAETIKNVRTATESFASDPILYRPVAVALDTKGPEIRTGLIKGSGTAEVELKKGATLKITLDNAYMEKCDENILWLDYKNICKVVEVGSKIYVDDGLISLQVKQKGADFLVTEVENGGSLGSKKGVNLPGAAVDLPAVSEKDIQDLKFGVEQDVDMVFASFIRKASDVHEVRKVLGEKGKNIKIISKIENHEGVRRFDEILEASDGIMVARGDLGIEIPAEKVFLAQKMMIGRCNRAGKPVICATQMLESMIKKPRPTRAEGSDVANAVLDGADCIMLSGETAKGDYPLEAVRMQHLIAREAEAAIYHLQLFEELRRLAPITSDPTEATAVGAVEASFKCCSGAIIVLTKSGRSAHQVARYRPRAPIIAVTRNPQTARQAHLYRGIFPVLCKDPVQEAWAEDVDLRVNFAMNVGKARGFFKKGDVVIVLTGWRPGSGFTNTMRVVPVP
# Chain of Alpha-galactosidase A (Homo sapiens) (P06280 whole entry, looked up): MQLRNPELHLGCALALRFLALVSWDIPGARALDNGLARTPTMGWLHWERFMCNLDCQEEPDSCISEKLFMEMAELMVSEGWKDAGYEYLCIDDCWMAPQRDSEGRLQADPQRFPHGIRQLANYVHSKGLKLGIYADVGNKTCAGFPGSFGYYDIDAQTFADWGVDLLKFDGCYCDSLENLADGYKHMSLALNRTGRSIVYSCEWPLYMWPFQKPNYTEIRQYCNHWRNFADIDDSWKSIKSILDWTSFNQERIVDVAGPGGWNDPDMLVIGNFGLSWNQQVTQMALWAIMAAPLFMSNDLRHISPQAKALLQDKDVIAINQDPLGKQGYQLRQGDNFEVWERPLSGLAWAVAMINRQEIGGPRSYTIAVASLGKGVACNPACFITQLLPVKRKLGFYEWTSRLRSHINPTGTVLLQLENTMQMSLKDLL
# Chain of Cytochrome P450 2C19 (Homo sapiens) (P33261 whole entry, looked up): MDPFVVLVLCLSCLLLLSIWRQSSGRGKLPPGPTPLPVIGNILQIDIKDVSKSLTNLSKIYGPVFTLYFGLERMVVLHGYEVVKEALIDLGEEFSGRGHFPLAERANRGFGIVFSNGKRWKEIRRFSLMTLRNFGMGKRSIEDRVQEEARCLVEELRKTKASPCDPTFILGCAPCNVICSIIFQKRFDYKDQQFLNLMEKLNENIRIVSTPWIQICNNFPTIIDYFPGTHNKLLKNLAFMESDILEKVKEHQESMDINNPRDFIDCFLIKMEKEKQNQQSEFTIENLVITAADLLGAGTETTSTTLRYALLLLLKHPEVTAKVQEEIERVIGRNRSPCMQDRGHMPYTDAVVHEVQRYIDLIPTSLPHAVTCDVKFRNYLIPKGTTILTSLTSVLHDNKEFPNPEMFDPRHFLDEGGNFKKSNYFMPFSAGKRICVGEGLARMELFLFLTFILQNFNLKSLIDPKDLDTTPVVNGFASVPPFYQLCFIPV
# Chain of Guanine nucleotide-binding protein G(i) subunit alpha-1 (Homo sapiens) (P63096 whole entry, looked up): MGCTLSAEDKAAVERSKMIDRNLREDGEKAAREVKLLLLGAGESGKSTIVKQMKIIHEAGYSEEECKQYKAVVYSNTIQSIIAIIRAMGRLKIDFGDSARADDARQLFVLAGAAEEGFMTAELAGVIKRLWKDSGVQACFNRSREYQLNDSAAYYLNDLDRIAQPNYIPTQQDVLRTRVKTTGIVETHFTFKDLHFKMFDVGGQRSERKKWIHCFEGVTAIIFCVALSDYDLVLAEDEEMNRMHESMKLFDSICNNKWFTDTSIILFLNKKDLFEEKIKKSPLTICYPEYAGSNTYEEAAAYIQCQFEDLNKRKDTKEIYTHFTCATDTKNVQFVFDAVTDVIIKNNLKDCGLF
# Chain of Pyruvate kinase (Leishmania mexicana) (Q27686 whole entry, looked up): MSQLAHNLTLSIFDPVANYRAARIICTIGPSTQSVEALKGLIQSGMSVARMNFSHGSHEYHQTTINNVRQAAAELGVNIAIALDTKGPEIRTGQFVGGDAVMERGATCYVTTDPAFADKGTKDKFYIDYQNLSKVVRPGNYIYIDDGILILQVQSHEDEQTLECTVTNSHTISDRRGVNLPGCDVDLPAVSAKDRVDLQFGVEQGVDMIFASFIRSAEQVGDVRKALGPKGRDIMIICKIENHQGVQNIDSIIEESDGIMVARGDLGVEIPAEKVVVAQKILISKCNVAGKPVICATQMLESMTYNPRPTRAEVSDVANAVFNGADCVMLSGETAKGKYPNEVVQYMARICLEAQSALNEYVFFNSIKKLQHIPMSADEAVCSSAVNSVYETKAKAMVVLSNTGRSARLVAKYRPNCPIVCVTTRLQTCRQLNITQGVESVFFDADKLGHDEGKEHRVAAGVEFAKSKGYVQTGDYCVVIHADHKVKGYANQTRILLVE
# Chain of Tyrosine-protein kinase Yes (Homo sapiens) (P07947 whole entry, looked up): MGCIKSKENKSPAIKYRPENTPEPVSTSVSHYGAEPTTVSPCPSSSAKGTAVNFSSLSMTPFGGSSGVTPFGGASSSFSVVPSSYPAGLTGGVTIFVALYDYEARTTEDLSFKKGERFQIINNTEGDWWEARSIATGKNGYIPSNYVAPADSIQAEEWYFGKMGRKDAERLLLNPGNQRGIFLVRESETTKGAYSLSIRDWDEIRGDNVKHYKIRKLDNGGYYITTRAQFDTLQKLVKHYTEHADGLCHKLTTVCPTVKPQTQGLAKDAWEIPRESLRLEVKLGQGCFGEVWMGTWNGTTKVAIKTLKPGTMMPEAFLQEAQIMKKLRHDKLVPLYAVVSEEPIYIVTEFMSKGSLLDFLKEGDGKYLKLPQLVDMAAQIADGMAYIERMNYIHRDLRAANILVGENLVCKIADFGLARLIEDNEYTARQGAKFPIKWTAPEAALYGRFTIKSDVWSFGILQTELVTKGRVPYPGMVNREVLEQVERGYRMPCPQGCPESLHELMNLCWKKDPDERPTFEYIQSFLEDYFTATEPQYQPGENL
compound,measurement,setting,value
COc1cc([C@@H]2c3cc4c(cc3[C@@H](O[C@@H]3O[C@H]5CO[C@@H](C)O[C@@H]5[C@@H](O)[C@H]3O)[C@@H]3COC(=O)[C@@H]23)OCO4)cc(OC)c1O,Potency,[1],inactive
same,Potency,[2],inactive
same,Potency,[3],inactive
same,Potency,[4],inactive
same,Potency,[5],inactive
OC[C@H]1OC([S-])[C@H](O)[C@@H](O)[C@H]1O.[Au+] (stereo partly drawn),remaining parasite growth % (stronger effect = lower value),[6],86.3%
same,"activity, percent of control",[7],98.2%
same,"remaining proliferation (% of control), lower = more inhibition",[8],78.1%
same,Potency,[4],inactive
same,Potency,[5],inactive
CC(C)[N+]1(C)[C@@H]2CC[C@H]1CC(OC(=O)[C@@H](CO)c1ccccc1)C2 (stereo partly drawn),"activity change, negative = inhibition",[9],-0.347% (inactive)
same,"activity change, negative = inhibition",[10],-41.7% (active)
same,"activity, negative = inhibition",[11],2.01% (inactive)
same,Potency,[1],inactive
same,Potency,[2],inactive
same,"activity change, negative = inhibition",[12]; at 25.7 µM (top of the series),1.72% (inactive)
same,"activity change, negative = inhibition",[12]; at 57.5 µM (top of the series),-6.35% (inactive)
same,max response,[12]; measured here: cell count channel max response,2.23% and -7.97%
same,max response,[12]; measured here: lipid channel max response,5.73% and -12.6%
same,Potency,[3],inactive
same,Potency,[4],inactive
CC#C[C@]1(O)CC[C@H]2[C@@H]3CCC4=CC(=O)CCC4=C3[C@H](c3ccc(N(C)C)cc3)C[C@@]21C,Potency,[2],inactive
same,outcome,[13],inactive
same,Potency,[14],7.94 µM (active)
same,Potency,[15],5.01 µM (active)
same,Potency,[16],inactive
same,outcome,[17],inactive
same,outcome,[18],inactive
same,outcome,[19],inactive
same,Potency,[3],inactive
same,outcome,[20],inactive
same,outcome,[21],inactive
same,outcome,[22],inactive
same,viability (% of control),[23],2.64%
same,"viability, percent of control",[24],10.1%
same,Potency,[25],26.4 µM (active)
same,Potency,[26],23.5 µM (active)
same,Potency,[27],inactive
same,outcome,[28],inactive
same,remaining parasite growth % (stronger effect = lower value),[6],20.9%
same,"activity, percent of control",[7],17.2%
same,Potency,[4],inactive
same,Potency,[5],inactive
